In PubChem BioAssay (Tox21):
Records with an inconclusive call do not appear. The source made the active and inactive calls. Unless noted, the call rests on the fitted dose curve; in most records, active means well fitted curve in the direction sought with a large enough effect in the repeat runs; inconclusive means weak or mixed curves; inactive means no such curve, though single readings can be large; an effect the other way counts as inactive or inconclusive.

Assays:
[1] = qHTS assay to identify small molecule agonists of the hypoxia (HIF-1) signaling pathway - cell viability counter screen (AID 1224844; calls by dose curve; further: nearly all actives have a fitted effect of over 50% in size; further: potency means the concentration at half of the fitted maximal effect)
Summary of the method: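 Cells (HRE-bla ME-180, 2,000 per well) sat 5 hrs at 37C, got compound for 17 hrs, were read for CCF4-AM FRET, and were finally lysed with CellTiter-Glo for a 30 min room-temperature luminescence read.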

[2] = qHTS assay to identify small molecule agonists of H2AX (AID 1224845; active means well fitted activation curve with a large enough effect in the signal ratio in the repeat runs, not every such curve was filed as active; the % refers to the signal ratio; further: potency means the concentration at half of the fitted maximal effect)
Summary of the method: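 Wild-type CHO-K1 cells, plated overnight, exposed 3hr at 37C to 15 concentrations (0.76% DMSO final). Lysed, then HTRF anti-pH2AX (S139) cryptate and anti-H2AX-d2 antibodies, 24 hr room temperature; 665/620 nm emission read.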

[3] = qHTS assay to identify small molecule agonists of the hypoxia (HIF-1) signaling pathway (AID 1224846; active means well fitted activation curve with a large enough effect in the signal ratio in the repeat runs, not every such curve was filed as active; the % refers to the signal ratio)
Summary of the method: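 A low-serum medium (0.5% dialyzed FBS) holding 2,000 HRE-bla ME-180 cells per well is preincubated for 5 hrs, dosed with compounds by pintool, and kept a further 17 hrs at 37C, 5% CO2 before CCF4-AM FRET detection of beta-lactamase.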

[4] = qHTS assay to identify small molecule agonists of the estrogen related receptor (ERR) signaling pathway from Tox21 library (AID 1224849; calls by dose curve; further: nearly all actives have a fitted effect of over 15% in size); conditions: ERR reporter cell line, ONE-Glo luciferase, 18 h; at 92.4 µM (top of the series) unless noted
Summary of the method: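 Screening used an NTP-provided ERR luciferase cell line. Compounds in DMSO were added 6 h after seeding and left 18 h at 37 C before a 30 min ONE-Glo step and luminescence reading.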

[5] = qHTS RealTime-Glo MT Cell Viability Assay in HepG2 cells - 24 hour (AID 1224867); further: nearly all actives have a fitted effect of over 50% in size; further: potency means the concentration at half of the fitted maximal effect
Summary of the method: (§1)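 Compound treatment began 5 h after plating HepG2 cells (600/well) with NanoLuc luciferase and prosubstrate. Plates stayed at 37 C for 40 h; luminescence was captured at six time points, 0 h through 40 h.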

[6] = qHTS RealTime-Glo MT Cell Viability Assay in HEK293 cells - 32 hour (AID 1224868); further: nearly all actives have a fitted effect of over 50% in size; further: potency means the concentration at half of the fitted maximal effect
Summary of the method: (§2)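 Quantitative high-throughput screen of the Tox21 10K library in HEK293: cells and RealTime-Glo reagents plated together, compound added at 5 h, luminescence monitored through 40 h at 37 C.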

[7] = A CellTox Green Cytotoxicity Assay to monitor cytotoxicity in HEK293 cells - 0 hour (AID 1224869); further: nearly all actives have a fitted effect of over 50% in size
Summary of the method: (§3)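 Fluorescence intensity, read at 0, 8, 16, 24, 32 and 40 h of compound treatment, reflected dye binding to DNA of dead HEK293 cells; compounds (23 nL, DMSO) were added 5 h after plating cells with reagent.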

[8] = qHTS RealTime-Glo MT Cell Viability Assay in HepG2 cells - 40 hour (AID 1224870); further: nearly all actives have a fitted effect of over 50% in size; further: potency means the concentration at half of the fitted maximal effect
Summary of the method: (§4)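 HepG2 cells (600/well) mixed with RealTime-Glo MT reagent, settled 5 h at 37 C/5% CO2 before compound addition. Nonlytic NanoLuc luminescence from viable-cell prosubstrate reduction read repeatedly during 40 h treatment at 37 C.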

[9] = qHTS RealTime-Glo MT Cell Viability Assay in HEK293 cells - 16 hour (AID 1224872); further: nearly all actives have a fitted effect of over 50% in size; further: potency means the concentration at half of the fitted maximal effect
Summary of the method: as §2

[10] = qHTS RealTime-Glo MT Cell Viability Assay in HepG2 cells - 8 hour (AID 1224873); further: nearly all actives have a fitted effect of over 55% in size; further: potency means the concentration at half of the fitted maximal effect
Summary of the method: as §4

[11] = qHTS RealTime-Glo MT Cell Viability Assay in HEK293 cells - 40 hour (AID 1224874); conditions: RealTime-Glo luminescence; max response: active compounds read low; further: nearly all actives have a fitted effect of over 50% in size; further: potency means the concentration at half of the fitted maximal effect
Summary of the method: (§5)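 Viable HEK293 cells reduce a cell-permeant prosubstrate; the product diffuses out and is consumed by NanoLuc in the medium to give light. Compounds went in after a 5 h incubation and plates were read over the treatment course.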

[12] = A CellTox Green Cytotoxicity Assay to monitor cytotoxicity in HepG2 cells - 16 hour (AID 1224876); further: nearly all actives have a fitted effect of over 45% in size; further: potency means the concentration at half of the fitted maximal effect
Summary of the method: (§6)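 Using 1536-well format, dye-containing HepG2 suspension was seeded, allowed 5 h at 37 C/5% CO2, dosed by pintool with compounds, positive and negative controls, and imaged for fluorescence across 40 h.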

[13] = qHTS RealTime-Glo MT Cell Viability Assay in HepG2 cells - 32 hour (AID 1224877); further: nearly all actives have a fitted effect of over 55% in size; further: potency means the concentration at half of the fitted maximal effect
Summary of the method: as §1

[14] = A CellTox Green Cytotoxicity Assay to monitor cytotoxicity in HepG2 cells - 24 hour (AID 1224878); further: nearly all actives have a fitted effect of over 45% in size; further: potency means the concentration at half of the fitted maximal effect
Summary of the method: as §6

[15] = A CellTox Green Cytotoxicity Assay to monitor cytotoxicity in HepG2 cells - 40 hour (AID 1224879); further: nearly all actives have a fitted effect of over 40% in size; further: potency means the concentration at half of the fitted maximal effect
Summary of the method: as §6

[16] = qHTS RealTime-Glo MT Cell Viability Assay in HEK293 cells - 0 hour (AID 1224880); further: top concentration of the series differs between compounds; nearly all actives have a fitted effect of over 45% in size
Summary of the method: as §5

[17] = qHTS assay to identify small molecule agonists of H2AX - cell viability counter screen (AID 1224847; calls by dose curve; further: nearly all actives have a fitted effect of over 30% in size; further: potency means the concentration at half of the fitted maximal effect)
Summary of the method: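 For this counter screen, overnight-attached CHO-K1 cells received test compounds (15 concentrations, 0.76% DMSO final); 3 hr later at 37C, CellTiter-Glo reagent was added and luminescence recorded after 30 min at room temperature.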

[18] = A CellTox Green Cytotoxicity Assay to monitor cytotoxicity in HEK293 cells - 40 hour (AID 1224871); further: nearly all actives have a fitted effect of over 45% in size; further: potency means the concentration at half of the fitted maximal effect
Summary of the method: as §3

[19] = A CellTox Green Cytotoxicity Assay to monitor cytotoxicity in HEK293 cells - 24 hour (AID 1224875); further: nearly all actives have a fitted effect of over 45% in size; further: potency means the concentration at half of the fitted maximal effect
Summary of the method: as §3

[20] = qHTS assay to identify small molecule antagonists of the estrogen related receptor (ERR) signaling pathway from Tox21 library (AID 1224848); further: nearly all actives have a fitted effect of over 50% in size; further: potency means the concentration at half of the fitted maximal effect
Summary of the method: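 ERR reporter cell line (from NTP) seeded 2,000 cells/well, rested 6 h at 37 C/5% CO2, then pin-dosed with compounds in DMSO. After 18 h at 37 C, ONE-Glo added; luminescence read after 30 min at room temperature.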
On the % scale 0 is the no-effect control and ±100 the full control effect.

C=CCOC(=O)c1ccccc1N
inactive: Potency [1] | Potency [2] | Potency [3] | activity change, positive = activation [4] -28.9% | Potency [5] | Potency [6] | Potency [7] | Potency [8] | Potency [9] | Potency [10] | max response [11] -17.8% | Potency [12] | Potency [13] | Potency [14] | Potency [15] | Potency [16]

CC(=O)[O-].CC(=O)[O-].O.O.O.[Pb+2]
inactive: Potency [1] | Potency [2] | Potency [3] | Potency [17] | Potency [5] | Potency [7] | Potency [8] | Potency [18] | Potency [10] | max response [11] -1.15% | Potency [19] | Potency [12] | Potency [13] | Potency [14] | Potency [15] | Potency [16]

CC(C)(C)c1ccc(OP(=O)(Oc2ccccc2)Oc2ccccc2)cc1
inactive: Potency [1] | Potency [2] | Potency [3] | activity change, positive = activation [4] -31.3% | Potency [5] | Potency [7] | Potency [8] | Potency [18] | Potency [10] | Potency [19] | Potency [12] | Potency [13] | Potency [14] | Potency [15] | Potency [16]
active: Potency [20] 61.5 µM

CNC(=O)Oc1cc(C)cc(C(C)C)c1
inactive: Potency [1] | Potency [2] | Potency [3] | activity change, positive = activation [4] 10.3% | Potency [5] | Potency [6] | Potency [7] | Potency [8] | Potency [18] | Potency [9] | Potency [10] | Potency [19] | Potency [12] | Potency [13] | Potency [14] | Potency [15] | Potency [16]

C#CCC1=C(C)C(OC(=O)C2C(C=C(C)C)C2(C)C)CC1=O (stereo not given)
inactive: Potency [1] | Potency [2] | Potency [3] | activity change, positive = activation [4] -46% | Potency [5] | Potency [7] | Potency [8] | Potency [18] | Potency [10] | Potency [19] | Potency [13] | Potency [14] | Potency [15] | Potency [16]

O=[N+]([O-])c1ccc(Cl)c(Cl)c1Cl
active: Potency [18] 34.2 µM | Potency [19] 24.2 µM
inactive: Potency [1] | Potency [2] | Potency [3] | Potency [20] | Potency [5] | Potency [6] | Potency [7] | Potency [8] | Potency [9] | Potency [10] | Potency [13] | Potency [15]

Cc1c([N+](=O)[O-])cc2c(c1[N+](=O)[O-])C(C)(C)CC2(C)C
inactive: Potency [1] | Potency [2] | Potency [3] | activity change, positive = activation [4] -30.3% | Potency [5] | Potency [6] | Potency [7] | Potency [8] | Potency [9] | Potency [10] | max response [11] -1.57% | Potency [19] | Potency [12] | Potency [13] | Potency [14] | Potency [15] | Potency [16]

CC(C)C(Br)C(=O)NC(N)=O (stereo not given)
inactive: Potency [1] | Potency [2] | Potency [3] | Potency [5] | Potency [6] | Potency [7] | Potency [8] | Potency [18] | Potency [9] | Potency [10] | Potency [19] | Potency [12] | Potency [13] | Potency [14] | Potency [15]

Cc1cnc2c(C(=O)O)c(Cl)ccc2c1
inactive: Potency [1] | Potency [2] | Potency [3] | Potency [20] | Potency [5] | Potency [6] | Potency [7] | Potency [8] | Potency [18] | Potency [9] | Potency [10] | max response [11] 3.08% | Potency [19] | Potency [12] | Potency [13] | Potency [14] | Potency [15] | Potency [16]

C=CC(=C)C
inactive: Potency [1] | Potency [2] | Potency [3] | Potency [5] | Potency [6] | Potency [7] | Potency [8] | Potency [18] | Potency [9] | Potency [10] | max response [11] 8.63% | Potency [19] | Potency [12] | Potency [13] | Potency [14] | Potency [15] | Potency [16]

ClC1=C(Cl)[C@]2(Cl)[C@@H]3[C@H]4C[C@H]([C@@H]5O[C@H]45)[C@@H]3[C@@]1(Cl)C2(Cl)Cl
inactive: Potency [1] | Potency [2] | Potency [3] | Potency [5] | Potency [6] | Potency [7] | Potency [8] | Potency [18] | Potency [9] | Potency [10] | Potency [19] | Potency [12] | Potency [13] | Potency [14] | Potency [15] | Potency [16]

C#CCO
inactive: Potency [1] | Potency [2] | Potency [3] | Potency [5] | Potency [6] | Potency [7] | Potency [8] | Potency [18] | Potency [9] | Potency [10] | Potency [19] | Potency [12] | Potency [13] | Potency [14] | Potency [15] | Potency [16]

CN(C)CCc1c[nH]c2ccccc12
inactive: Potency [1] | Potency [2] | Potency [3] | Potency [5] | Potency [6] | Potency [7] | Potency [8] | Potency [18] | Potency [9] | Potency [10] | Potency [19] | Potency [12] | Potency [13] | Potency [15] | Potency [16]

CC(=O)[O][Pb]([c]1ccccc1)([c]1ccccc1)[c]1ccccc1
active: Potency [1] 1.38 µM | Potency [2] 0.8 µM | Potency [17] 25.3 µM | Potency [20] 0.545 µM | Potency [5] 1.1 µM | Potency [6] 0.49 µM | Potency [8] 0.871 µM | Potency [18] 2.45 µM | Potency [9] 0.49 µM | Potency [10] 3.47 µM | Potency [11] 0.389 µM | Potency [19] 3.89 µM | Potency [12] 1.95 µM | Potency [13] 0.977 µM | Potency [14] 1.38 µM | Potency [15] 0.977 µM
inactive: activity change, positive = activation [4] -77.1% | Potency [7]

N#CCCl
inactive: Potency [1] | Potency [2] | Potency [3] | Potency [5] | Potency [7] | Potency [8] | Potency [18] | Potency [9] | Potency [10] | Potency [19] | Potency [12] | Potency [13] | Potency [14] | Potency [15] | Potency [16]
